Assay [1] concerns the target Estrogen receptor (Homo sapiens) (UniProt P03372). Put plainly: qHTS assay for small molecule agonists of estrogen receptor alpha signaling (AID 588514; calls by dose curve;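 further: 0% = vehicle only and 100% = reference agonist; nearly all actives have a fitted effect of over 70% in size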). Put shortly:
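EC50 and efficacy came from Hill fits of beta-lactamase reporter signal (CCF4 dye, 2 h at room temperature) scaled between DMSO and 20 nM 17-beta-estradiol. Agonist mode: HEK293 ER-alpha-UAS-bla cells in charcoal/dextran-stripped serum medium, 18 h compound exposure at 37 C.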
(In general: qHTS replaces the single test concentration by a dilution series.)

Assay [2] is described as follows: qHTS assay for small molecule antagonists of peroxisome proliferator-activated receptor delta signaling (AID 588535; active means well fitted inhibition curve with a large enough effect in the signal ratio, with a control signal flat, not every such curve was filed as active; the % refers to the signal ratio;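 on max response: cells co-treated with a PPAR-delta agonist as stimulator during compound exposure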). The following applies: HEK293T PPARd-UAS-bla, beta-lactamase FRET ratio, 18 h; 460 nm channel. The essentials:
(§1)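 Titrations were run on PPAR-delta-UAS-bla HEK293T cells in charcoal/dextran-stripped serum, incubated 18 h at 37 C. CCF4 fluorescence (460/530 nm) after 2 h RT; Hill equation yields IC50 and maximal response.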

Assay [3] addresses Peroxisome proliferator-activated receptor delta (Homo sapiens) (UniProt Q03181). Described as above. The essentials: as §1
A short description of assay [4]: qHTS assay for small molecule agonists of retinoid X receptor alpha signaling (AID 588544; calls by dose curve;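 on activation: 0% = DMSO basal wells and 100% = reference agonist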). The following applies: HEK293T RXRa-UAS-bla, beta-lactamase reporter, 18 h; 530 nm emission.
Assay [5] deals with Retinoic acid receptor RXR-alpha (Homo sapiens) (UniProt P19793). The description is as above.
In assay [6] the target is Thyroid hormone receptor beta (Homo sapiens) (UniProt P10828). The assay is described as follows: qHTS assay for small molecule agonists of thyroid hormone receptor beta signaling (AID 588545; calls by dose curve;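 further: 0% = DMSO only and 100% = 10 nM T3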). The essentials:
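Stimulation of a TR-driven beta-lactamase reporter was quantified in GripTite HEK 293 cells. Compound series ran for 18 hrs; curves were normalized to T3 and DMSO controls and fitted to yield EC50.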

Assay [7] is described as follows: qHTS assay for small molecule antagonists of retinoid X receptor alpha signaling (AID 588546; active means well fitted inhibition curve with a large enough effect in the signal ratio, with a control signal flat, not every such curve was filed as active; the % refers to the signal ratio;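 further: cells stimulated with 9-cis-retinoic acid as agonist; on the % scale 0 is the no-effect control and ±100 the full control effect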). The following applies: HEK293T RXRa-UAS-bla, beta-lactamase ratio, antagonist mode; measured here: W530 green channel, cytotoxicity proxy. The essentials: (§2)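 Beta-lactamase reporter inhibition, read as CCF4 fluorescence ratio (ex 405, em 460/530 nm) after 2 h at RT. HEK293T UAS-bla cells, 2500/well, were stimulated with 9-cis-RA at 500 or 100 nM final alongside test compound for 18 h at 37 C.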

The target of assay [8] is Retinoic acid receptor RXR-alpha (Homo sapiens) (UniProt P19793). The description is as above. The note with it: HEK293T RXRa-UAS-bla, beta-lactamase ratio, antagonist mode. Put shortly: as §2
For assay [9], the target named is Thyroid hormone receptor beta (Homo sapiens) (UniProt P10828). The assay is described as follows: qHTS assay for small molecule antagonists of thyroid hormone receptor beta signaling (AID 588547; active means well fitted inhibition curve with a large enough effect in the signal ratio, with a control signal flat, not every such curve was filed as active; the % refers to the signal ratio;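 further: cells stimulated with 0.4 nM T3 agonist during compound exposure; series mostly up to about 77 µM; on the % scale 0 is the no-effect control and ±100 the full control effect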). The following applies: TR-UAS-bla HEK293, beta-lactamase ratio, antagonist mode, 18 h. Put shortly: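 Inhibition of T3-driven (0.4nM final) beta-lactamase reporter activity was measured over 0.59 nM to 92 uM compound after 18 h at 37 C. The cells were GripTite HEK293 TR-UAS-bla in charcoal/dextran-stripped serum, with CCF4 ratio read-out and IC50 from Hill fits.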

Assay [10] can be described thus: qHTS assay for small molecule activators of the p53 signaling pathway (AID 651743; active means well fitted activation curve with a large enough effect in the signal ratio, not every such curve was filed as active; the % refers to the signal ratio; further: series mostly up to about 92 µM; % of control where 0% means no effect). The following applies: HCT-116 p53RE-bla, beta-lactamase FRET ratio, 16 h; activation: stronger effect = higher value. The essentials:
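After 16 hours compound treatment at 37 C, HCT-116 cells stably expressing p53RE-driven beta-lactamase were loaded with LiveBLAzer B/G FRET substrate for 2 hours at room temperature. Fluorescence intensity served as the p53 activation read-out.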

Assay [11] is described as follows: qHTS assay for environmental chemicals that activate the Aryl hydrocarbon Receptor (AhR) signaling pathway (AID 651777). Further: nearly all actives have a fitted effect of over 15% in size. Further: potency means the concentration at half of the fitted maximal effect. On activation: % of control where 0% means no effect. The note with it: 1A2-DRE human hepatoma cells, luciferase, 24 h; activation: stronger effect = higher value. The essentials:
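Stable CYP1A2 promoter/DRE-luciferase human hepatoma line treated 24 hr; One-Glo luminescence, 30 min RT.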

Assay [12] has as its target Peroxisome proliferator-activated receptor alpha (Homo sapiens) (UniProt Q07869). The assay is described as follows: qHTS assay for small molecule agonists of the peroxisome proliferator-activated receptor alpha (PPARalpha) signaling pathway (AID 651778). Further: % of control where 0% means no effect. The note with it: PathHunter PPARalpha complementation, chemiluminescence, 6 h; max response: stronger effect = higher value. The essentials: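 Chemiluminescence from complemented enzyme reported PPARalpha activation in cells after 6 hr of compound treatment at 37 C. The detection reagent was incubated for 60 min at room temperature, and compounds were scored as agonists.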

Assay [13] in a line: qHTS assay for small molecule agonists of the antioxidant response element (ARE) signaling pathway measured by Nrf2-dependant transcriptional activity - cell viability counter screen (AID 720653; active means well fitted curve in the direction sought with a large enough effect in the repeat runs; an effect the other way counts as inactive or inconclusive; further: on the % scale 0 is the no-effect control and ±100 the full control effect). The following applies: ARE-bla HepG2 viability, CellTiter-Glo ATP luminescence, 16 h; max response: stronger effect = lower value. Put shortly: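 Cytotoxicity counter screen: intracellular ATP quantified by CellTiter-Glo luminescence in the same ARE-bla HepG2 plates, after 16 h compound exposure and a 2 h beta-lactamase substrate step.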

Assay [14] can be described thus: qHTS assay for cell viability of HEK293 cells (AID 743288). Further: on the % scale 0 is the no-effect control and ±100 the full control effect; nearly all actives have a fitted effect of over 50% in size. The following applies: ATP luminescence (CellTiter-Glo), 18 h; max response: stronger effect = lower value. Put shortly:
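After 18 h compound exposure at 37 C, parental HEK293 cells (2,000/well) are lysed with CellTiter-Glo and luminescence is read following 30 min at room temperature.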

The nature of assay [15]: qHTS assay for cell viability of the p53RE-bla HCT-116 cell line (AID 743292). Further: on the % scale 0 is the no-effect control and ±100 the full control effect; nearly all actives have a fitted effect of over 55% in size. The essentials:
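Readout: CellTiter-Glo luminescence after 30 min RT. Treatment: compounds in DMSO, 16 h, 37 C. Cells: CellSensor p53RE-bla HCT-116, 4,000/well, preincubated 5 h.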

For assay [16], the target named is Nuclear receptor subfamily 1 group I member 2 (Rattus norvegicus) (UniProt Q9R1A7). The assay is described as follows: qHTS assay for small molecule activators of the rat pregnane X receptor (rPXR) signaling pathway (AID 651751; call rule not given here; further: 0% is about no effect). The following applies: rPXR reporter cells, luciferase (One-Glo), 24 h.
Assay [17] deals with Peroxisome proliferator-activated receptor gamma (Homo sapiens) (UniProt P37231). Put plainly: qHTS assay for small molecule agonists of peroxisome proliferator-activated receptor gamma signaling (AID 588536; active means well fitted curve in the direction sought with a large enough effect in the signal ratio, with a control signal flat, not every such curve was filed as active; the % refers to the signal ratio;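 further: 0% = DMSO basal wells and 100% = rosiglitazone at 2 µM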). The essentials: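 Cells were plated and held 6–6.5 h at 37 C, then compounds were added as a titration series. After a further 16 h, CCF4 dye was loaded for 2 h at room temperature and emission at 460/530 nm recorded.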

Assay [18] concerns the target Vitamin D3 receptor (Homo sapiens) (UniProt P11473). Put plainly: qHTS assay for small molecule antagonists of vitamin D receptor signaling (AID 588541; calls by dose curve;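 further: receptor activated by calcitriol during compound treatment; series mostly up to about 77 µM; on the % scale 0 is the no-effect control and ±100 the full control effect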). The essentials:
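Antagonist-mode beta-lactamase reporter assay: HEK293T VDR-UAS-bla cells were exposed to titrated compound alongside 1-alpha,25-dihydroxyvitamin D3 at 3 nM final for 16 h. Values were normalized to the 50 nM agonist control and DMSO basal, with IC50 and efficacy from Hill equation fits.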

The nature of assay [19]: qHTS assay for small molecule agonists of the antioxidant response element (ARE) signaling pathway measured by Nrf2-dependant transcriptional activity (AID 720636; active means well fitted curve in the direction sought with a large enough effect in the repeat runs; an effect the other way counts as inactive or inconclusive;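 further: HepG2 cells with an ARE-driven luciferase reporter; % of control where 0% means no effect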). The essentials:
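Reporter gene assay, HepG2 ARE-luc: 16 hr compound, 37 C, 5% CO2; read-out luciferase luminescence.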

Assay [20] can be described thus: qHTS assay for small molecule activators of the human pregnane X receptor (PXR) signaling pathway (AID 720659; call rule not given here; further: 0% is about no effect).

Inconclusive results are not listed. Activity calls are given as the source filed them. Unless noted, the call rests on the fitted dose curve; in most records, active means well fitted curve in the direction sought with a large enough effect; inconclusive means small, poorly fitted or top-dose-only effect, or another doubt; inactive means no such curve, though single readings can be large; an effect the other way counts as inactive or inconclusive.

Sequence of Retinoic acid receptor RXR-alpha (Homo sapiens) (P19793 whole entry, looked up): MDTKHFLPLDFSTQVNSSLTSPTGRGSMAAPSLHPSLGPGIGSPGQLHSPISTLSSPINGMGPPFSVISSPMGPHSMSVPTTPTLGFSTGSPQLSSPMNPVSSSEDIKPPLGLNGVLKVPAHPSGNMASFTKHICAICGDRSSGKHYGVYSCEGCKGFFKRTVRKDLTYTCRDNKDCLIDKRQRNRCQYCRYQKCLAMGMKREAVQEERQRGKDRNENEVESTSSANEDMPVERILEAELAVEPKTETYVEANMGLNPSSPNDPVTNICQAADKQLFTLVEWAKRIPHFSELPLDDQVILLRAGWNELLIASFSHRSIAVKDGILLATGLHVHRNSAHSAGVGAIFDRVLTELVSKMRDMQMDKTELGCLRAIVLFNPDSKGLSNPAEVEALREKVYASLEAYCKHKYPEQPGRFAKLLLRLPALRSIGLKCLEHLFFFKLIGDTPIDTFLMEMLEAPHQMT
Sequence of Nuclear receptor subfamily 1 group I member 2 (Rattus norvegicus) (Q9R1A7 whole entry, looked up): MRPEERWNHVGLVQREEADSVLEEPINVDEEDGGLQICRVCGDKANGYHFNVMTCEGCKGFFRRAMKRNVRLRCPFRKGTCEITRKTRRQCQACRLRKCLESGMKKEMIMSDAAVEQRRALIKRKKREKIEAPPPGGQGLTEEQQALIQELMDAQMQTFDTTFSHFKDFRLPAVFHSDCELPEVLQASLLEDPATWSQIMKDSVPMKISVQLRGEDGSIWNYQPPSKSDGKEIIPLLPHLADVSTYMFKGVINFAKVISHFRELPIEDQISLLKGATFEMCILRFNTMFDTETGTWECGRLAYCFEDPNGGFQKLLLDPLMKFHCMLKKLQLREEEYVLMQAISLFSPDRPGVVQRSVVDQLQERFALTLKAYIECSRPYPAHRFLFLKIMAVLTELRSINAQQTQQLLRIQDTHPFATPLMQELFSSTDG
Sequence of Peroxisome proliferator-activated receptor delta (Homo sapiens) (Q03181 whole entry, looked up): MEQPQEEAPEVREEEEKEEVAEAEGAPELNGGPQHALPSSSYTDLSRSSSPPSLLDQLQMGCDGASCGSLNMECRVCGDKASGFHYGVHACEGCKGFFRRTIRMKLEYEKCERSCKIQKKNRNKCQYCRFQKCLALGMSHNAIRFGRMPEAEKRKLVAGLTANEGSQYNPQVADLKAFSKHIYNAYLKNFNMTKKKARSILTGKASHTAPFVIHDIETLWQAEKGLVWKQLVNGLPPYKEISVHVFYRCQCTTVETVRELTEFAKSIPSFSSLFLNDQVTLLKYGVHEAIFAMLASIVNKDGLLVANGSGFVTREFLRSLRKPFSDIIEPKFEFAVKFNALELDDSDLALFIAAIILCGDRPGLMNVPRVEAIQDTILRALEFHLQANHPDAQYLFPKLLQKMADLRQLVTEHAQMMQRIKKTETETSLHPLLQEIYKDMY
Sequence of Estrogen receptor (Homo sapiens) (P03372 whole entry, looked up): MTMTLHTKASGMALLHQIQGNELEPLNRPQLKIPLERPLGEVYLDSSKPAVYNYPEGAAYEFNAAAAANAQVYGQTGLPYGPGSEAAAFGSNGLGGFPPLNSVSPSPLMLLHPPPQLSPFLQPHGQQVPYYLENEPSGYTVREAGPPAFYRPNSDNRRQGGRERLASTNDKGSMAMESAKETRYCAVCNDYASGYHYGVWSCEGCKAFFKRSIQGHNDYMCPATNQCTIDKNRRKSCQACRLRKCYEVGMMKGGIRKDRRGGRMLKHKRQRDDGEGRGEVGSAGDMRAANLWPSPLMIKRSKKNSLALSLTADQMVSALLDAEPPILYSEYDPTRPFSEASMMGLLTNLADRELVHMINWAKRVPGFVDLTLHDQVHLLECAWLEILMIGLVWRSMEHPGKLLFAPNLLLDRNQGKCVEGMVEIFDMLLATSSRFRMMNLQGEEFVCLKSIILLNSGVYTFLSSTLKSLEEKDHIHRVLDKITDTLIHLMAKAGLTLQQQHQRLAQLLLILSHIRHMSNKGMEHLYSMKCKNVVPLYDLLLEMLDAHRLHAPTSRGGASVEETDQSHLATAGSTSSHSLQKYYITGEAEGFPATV
Sequence of Peroxisome proliferator-activated receptor alpha (Homo sapiens) (Q07869 whole entry, looked up): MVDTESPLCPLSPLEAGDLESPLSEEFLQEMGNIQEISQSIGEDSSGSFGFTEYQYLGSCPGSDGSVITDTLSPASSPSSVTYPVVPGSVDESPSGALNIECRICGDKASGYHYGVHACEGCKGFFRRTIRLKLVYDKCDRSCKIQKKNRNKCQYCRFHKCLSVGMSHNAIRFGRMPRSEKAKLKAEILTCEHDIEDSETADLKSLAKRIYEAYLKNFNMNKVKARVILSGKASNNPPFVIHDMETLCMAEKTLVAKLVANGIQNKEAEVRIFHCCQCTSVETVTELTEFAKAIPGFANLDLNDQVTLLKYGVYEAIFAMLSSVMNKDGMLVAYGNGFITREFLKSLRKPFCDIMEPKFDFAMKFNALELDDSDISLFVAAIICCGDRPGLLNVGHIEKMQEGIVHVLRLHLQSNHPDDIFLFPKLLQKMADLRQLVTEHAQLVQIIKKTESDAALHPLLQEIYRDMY
Sequence of Vitamin D3 receptor (Homo sapiens) (P11473 whole entry, looked up): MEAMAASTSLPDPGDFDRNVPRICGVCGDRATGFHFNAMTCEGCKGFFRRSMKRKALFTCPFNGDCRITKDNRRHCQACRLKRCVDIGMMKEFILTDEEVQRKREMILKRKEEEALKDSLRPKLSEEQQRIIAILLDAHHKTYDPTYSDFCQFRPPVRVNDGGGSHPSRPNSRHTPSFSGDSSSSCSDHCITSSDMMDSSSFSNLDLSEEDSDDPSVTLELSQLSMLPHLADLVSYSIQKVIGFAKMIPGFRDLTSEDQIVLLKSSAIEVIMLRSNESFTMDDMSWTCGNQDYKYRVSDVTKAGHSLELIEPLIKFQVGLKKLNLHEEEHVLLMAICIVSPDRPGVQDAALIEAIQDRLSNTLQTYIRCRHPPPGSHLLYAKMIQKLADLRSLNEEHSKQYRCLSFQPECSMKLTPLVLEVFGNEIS
Sequence of Peroxisome proliferator-activated receptor gamma (Homo sapiens) (P37231 whole entry, looked up): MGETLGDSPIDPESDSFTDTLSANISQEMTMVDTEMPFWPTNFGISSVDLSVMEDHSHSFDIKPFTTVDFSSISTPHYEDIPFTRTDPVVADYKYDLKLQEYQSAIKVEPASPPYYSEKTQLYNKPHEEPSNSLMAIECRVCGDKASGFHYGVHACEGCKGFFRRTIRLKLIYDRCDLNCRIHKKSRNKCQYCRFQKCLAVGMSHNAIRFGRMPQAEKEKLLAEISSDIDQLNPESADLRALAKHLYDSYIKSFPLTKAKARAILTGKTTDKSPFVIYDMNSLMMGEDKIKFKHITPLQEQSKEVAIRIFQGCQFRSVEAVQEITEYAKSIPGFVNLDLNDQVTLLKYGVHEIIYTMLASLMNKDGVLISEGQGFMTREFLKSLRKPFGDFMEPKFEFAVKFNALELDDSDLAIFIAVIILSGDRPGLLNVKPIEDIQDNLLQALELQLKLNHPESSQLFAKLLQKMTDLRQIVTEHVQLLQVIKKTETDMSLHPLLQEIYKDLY
Sequence of Thyroid hormone receptor beta (Homo sapiens) (P10828 whole entry, looked up): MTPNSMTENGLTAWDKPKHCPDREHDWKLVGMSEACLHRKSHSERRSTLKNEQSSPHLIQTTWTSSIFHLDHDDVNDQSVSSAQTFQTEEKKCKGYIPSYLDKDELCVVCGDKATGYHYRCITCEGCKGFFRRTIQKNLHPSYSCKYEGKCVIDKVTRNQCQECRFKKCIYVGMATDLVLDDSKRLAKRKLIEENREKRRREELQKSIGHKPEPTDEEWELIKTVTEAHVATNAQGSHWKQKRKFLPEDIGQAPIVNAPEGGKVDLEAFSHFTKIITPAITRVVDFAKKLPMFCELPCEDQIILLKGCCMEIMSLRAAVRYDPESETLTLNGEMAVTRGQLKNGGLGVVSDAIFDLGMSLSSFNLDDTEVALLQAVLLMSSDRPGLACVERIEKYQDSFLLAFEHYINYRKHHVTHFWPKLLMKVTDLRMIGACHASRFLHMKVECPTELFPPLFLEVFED

As for `Cc1ccc(N=Nc2c(O)ccc3ccccc23)c([N+](=O)[O-])c1`, the Potency result in [1], in assay [3], in assay [5], in assay [6] and in [15] was “inactive” throughout. In addition, the max response in assay [2] is 39.9%; in [4], -14.3%; in assay [7], -4.75%; in [8] it was -0.783% (inactive); in assay [12] it was 0.597% (inactive); in assay [13] it was -11.8% (inactive). Moreover, the figures for the max response in assay [14] and in assay [16] were -2.16% (inactive) and 5.08% (inactive), respectively. The activity change % (negative = inhibition) in assay [9] was -2.29% (inactive). The activation in assay [10] was -4.13% (inactive). Besides, the Potency in assay [11] was 17.8 µM (active).

`O=C(O)c1ccc2c(c1)C(=O)OC2=O`: the Potency result in assay [1], in assay [18], in assay [5], in assay [6], in [19] and in [15] was “inactive” each time. For the same molecule, the molecule was called inactive in assay [17]. Further, the max response in assay [4] was -9.87%; in assay [7], -2.35%; in [12], -0.399% (inactive); in assay [13], -5.37% (inactive); in assay [14], -7.11% (inactive); in [16], 0.711% (inactive). Moreover, the activity change % (negative = inhibition) in assay [9] was 1.57% (inactive). For the same molecule, the activation in assay [10] was -0.551% (inactive); in [11] it was 1.29% (inactive).

As for `CC(Cl)(Cl)C(=O)OCCOc1cc(Cl)c(Cl)cc1Cl`, the Potency result in [1], in assay [3], in [18], in assay [5], in [6] and in assay [15] was “inactive” each time. Besides, the max response in assay [2] was -5.22%; in assay [4], -6.02%; in assay [7], -16.7%; in assay [8], 0.808% (inactive); in assay [12] it was 6.22% (inactive); in [13] it was 2.91% (inactive). Besides, the results for the max response in assay [14] and in assay [16] were -9.39% (inactive) and -0.3% (inactive), respectively. The molecule was called inactive in assay [17]. Besides, the activation was -0.345% (inactive) in [10] and 1.95% (inactive) in [11].

Consider `COc1ccccc1NC(=O)CC(C)=O`, for which the max response in assay [2] is 49.4%; in assay [7] it was 7.64%; in assay [8], -16% (inactive); in [12] it was 0.153% (inactive); in assay [13] it was 2.57% (inactive); in assay [14], -19.2% (inactive). Besides, the max response in [16] is 5.67% (inactive). Also, the Potency entry in assay [3], in assay [18], in [19] and in assay [15] was “inactive” in each case. Further, the molecule was called inactive in [17]. The activity change % (negative = inhibition) in assay [9] was -1.32% (inactive). In addition, the activation is -7.86% (inactive) in [10] and 6.41% (inactive) in assay [11].

Take `CCCCC(CC)C(=O)OCCOCCOCCOC(=O)C(CC)CCCC` (stereo unspecified): the Potency result in [1], in [3], in assay [18], in [5], in assay [6] and in assay [19] was “inactive” each time. In addition, the Potency entry in [15] is “inactive”. Also, the max response in [2] was 37.3%; in assay [4], 18.8%; in assay [7], -5.42%; in assay [8] it was -7.08% (inactive); in [12], 0.387% (inactive); in assay [13] it was 1.57% (inactive). For the same molecule, the values for the max response in assay [14] and in [16] were -11.7% (inactive) and 4.7% (inactive), respectively. Besides, the result in assay [17] and in [20] was inactive. Also, the activity change % (negative = inhibition) in [9] was 12.7% (inactive). For the same molecule, the activation in [10] is 0.679% (inactive).

Regarding `CCCCCCCCCCCCCC(=O)OC`, the Potency result in assay [1], in [3], in [18], in [5], in assay [6] and in [19] was “inactive” each time. In addition, the Potency entry in [15] was “inactive”. Also, the max response in [2] is -19.8%; in [4] it was 0.848%; in [7], -10%; in assay [12] it was 0.157% (inactive); in assay [13], -15.8% (inactive); in assay [14], 4.18% (inactive). Further, in assay [16], the max response is 2.49% (inactive). Also, the result in assay [17] and in assay [20] was inactive. The activity change % (negative = inhibition) in assay [9] was 3.36% (inactive). Also, in assay [11], the activation is 0.0228% (inactive).
